Screening results as filed in PubChem.
PLK1 PBD inh: PLK1 (human) polo-box domain binding inhibition. Plk1 PBD binding of FITC phosphopeptide, fluorescence polarization. Potency, µM, for inactives: max response, negative = inhibition, hits mostly inhibitors. 2.8% of 360,000 active; also: potency is read from the fitted curve at half-maximal effect; series mostly up to about 57 µM; nearly all actives have a fitted effect of over 65% in size
VDR inh: vitamin D3 receptor (human) inhibition; 0.93% of 400,000 active; VDR-SRC2-3 peptide fluorescence polarization, 2 h; Potency, µM, inactives show max response, negative = inhibition, actives largely listed as inhibitors; also: potency is read from the fitted curve at half-maximal effect
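FP read-out; VDR + SRC2-3 coactivator peptide; 23 nl compound by pintool; 2 h RT incubation; reagents held at 4 deg C, protected from light.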
PI4K2A inh: PI4K2A (human) kinase inhibition. Q9BTU6. purified PI4K2A, ADP-Glo luminescence, 1 h; hits give low values. activity change, negative = inhibition, % at 76.9 µM. 0.13% of 420,000 active. AID 1346378; in the data active = activity change below about -50%; inconclusive = mostly about -30% to -49%;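 also: -100% = wells without enzyme as full effect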
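PI4K2A activity was measured by ADP-Glo luminescence: enzyme (4 ug/mL stock) and phosphatidylinositol (1.2 mM stock) in Tris pH 7.5/MgCl2/EGTA/Triton X-100 buffer were reacted with ATP (300 microM stock) for one hour at ambient temperature.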
GCN5L2 inh: blocks human GCN5L2 histone acetyltransferase; Potency, µM (top dose mostly 58.9 µM), for inactives: at the top dose activity change, negative = inhibition, actives largely listed as inhibitors; GCN5L2 HAT assay, ThioGlo1 CoA-SH fluorescence; 0.21% of 390,000 active; AID 504327; also: potency is read from the fitted curve at half-maximal effect
Target sequence (Q92830 whole entry, looked up): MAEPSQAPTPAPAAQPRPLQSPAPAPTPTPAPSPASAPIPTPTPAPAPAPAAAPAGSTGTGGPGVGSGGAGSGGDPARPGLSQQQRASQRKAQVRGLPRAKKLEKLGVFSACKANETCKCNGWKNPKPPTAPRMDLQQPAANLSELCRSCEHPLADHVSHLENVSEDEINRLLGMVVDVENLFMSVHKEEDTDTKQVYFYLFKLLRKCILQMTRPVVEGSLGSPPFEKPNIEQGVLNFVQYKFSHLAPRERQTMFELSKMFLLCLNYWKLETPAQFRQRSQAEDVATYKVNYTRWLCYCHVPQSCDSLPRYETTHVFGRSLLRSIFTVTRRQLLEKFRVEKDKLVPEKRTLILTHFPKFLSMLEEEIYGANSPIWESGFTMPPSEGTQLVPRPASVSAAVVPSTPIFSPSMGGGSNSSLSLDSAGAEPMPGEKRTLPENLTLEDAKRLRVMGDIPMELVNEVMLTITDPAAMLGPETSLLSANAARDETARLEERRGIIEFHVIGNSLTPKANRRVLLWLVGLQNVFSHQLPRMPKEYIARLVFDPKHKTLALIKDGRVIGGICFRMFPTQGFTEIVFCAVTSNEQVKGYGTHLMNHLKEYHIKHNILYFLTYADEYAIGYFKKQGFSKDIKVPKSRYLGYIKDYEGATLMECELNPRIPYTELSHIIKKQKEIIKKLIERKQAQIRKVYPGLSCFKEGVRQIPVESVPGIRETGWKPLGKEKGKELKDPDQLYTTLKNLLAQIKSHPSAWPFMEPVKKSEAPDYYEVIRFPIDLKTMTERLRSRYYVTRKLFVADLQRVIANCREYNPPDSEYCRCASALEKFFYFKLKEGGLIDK
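Free CoA generated was detected with ThioGlo1 (50uM) fluorescence at Ex340nm/Em540nm, read immediately and after 20 min at room temperature. Enzyme, 20 nM in HEPES pH 7.5 buffer, saw compounds 15 min before adding 75uM H3(1-25) peptide and 70uM acetyl-CoA.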
GLS inhibitor: blocks human kidney-isoform glutaminase activity; O94925; GLS enzymatic activity, qHTS titration; Potency, µM (doses to about 45.5 µM), inactives show top-dose activity change, negative = inhibition, most hits filed as inhibitors; 0.21% of 410,000 active; also: potency is read from the fitted curve at half-maximal effect
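Compounds were pin-transferred onto hKGA, after which L-glutamine (1 mM solution) and a detection mix of glutamate oxidase, HRP and Amplex Red were added. Initial and 30 min RT fluorescence reads were collected.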
The depositor's hits bear a star; ? = inconclusive; / = no result shown; ! = not confirmed by another sample; [ ] = remark or other dose. In the library only some 3.1% were active in any assay of this set; here they are far more common. Unless noted, calls follow the shape of the dose curve; as a rule, active = well fitted curve in the direction sought with a large enough effect; inconclusive = small, poorly fitted or top-dose-only effect, or another doubt; inactive = no such curve, though single readings can be large; an effect the other way counts as inactive or inconclusive. Unless noted, % is scaled to controls: 0 for no effect and ±100 for the full control effect.

SMILES	PLK1 PBD inh	VDR inh	PI4K2A inh	GCN5L2 inh	GLS inhibitor
COC(=O)/C=C1\S/C(=N/NC(=O)c2ccc(OC)cc2)NC1=O	18.9µM*	-6.8%	1.3	-6.1%	-0.4%
CCc1nnc(N/N=C/c2ccc(N3CCC(C)CC3)c([N+](=O)[O-])c2)n1N	-1.4%	17.8µM*	?	-6.1%	16.5%
CSC1=C(C#N)C(c2ccc(C(C)C)cc2)CC(=O)N1 (stereo unspecified)	-2.6%	2.5%	1.4	-11.1%	2.0%
O=C(Cn1nnc(-c2ccncc2)n1)Nc1ccc(Cl)cc1	/	/	-0.7	/	/
Nn1c(SCC(=O)Nc2ccc3c(c2)OCCO3)nnc1-c1cccnc1	-6.5%	-0.5%	0.2	0.2%	-2.8%
O=S(=O)(Nc1ncccn1)c1ccccc1	23.8µM*	?	-3.5	-5.2%	?
O=C(Nc1cccnc1)c1cc(-c2cccc(Cl)c2)on1	23.8µM*	79.4µM*!	-0.6	-10.0%	0.0%
Cc1ccc(-c2cc(C(=O)N=Nc3c(O)[nH]c4ccccc34)[nH]n2)cc1C	/	/	-0.4	/	/
O=C(O)/C=C\C(=O)Nc1cccc(C(=O)Nc2cccc(O)c2)c1	23.8µM*	5.1%	-3.3	10.4%	-14.4%
O=C1/C(=C\c2ccc(Br)cc2)SC(=S)N1NS(=O)(=O)c1ccccc1	21.2µM*	-1.1%	6.3	-18.1%	3.8%
O=C(Nc1c(-c2ccc(F)cc2)nc2ncccn12)C1CC1	/	/	-0.8	/	/
Cc1ccc2c(c1)=C(c1sc(N(C)c3ccc(O)cc3)nc1O)C(=O)N=2	37.7µM*	-10.7%	-8.3	30.0%	4.0%
CN(C)c1ccc(C(=C2C=CC(=[N+](C)C)C=C2)c2ccc(N(C)C)cc2)cc1	/	39.8µM*	-59.0*	-20.3%	1.7%
CC(=O)N1CC(C)Sc2ccc(S(=O)(=O)NC3CCCCC3C)cc21 (stereo unspecified)	29.9µM*	-11.6%	1.6	-6.7%	12.3%
Nc1ccc(-c2nc3ccc(N)cc3[nH]2)cc1	1.5%	34.3%	-2.2	?	26.7%
O=S1(=O)c2ccc(N3CCCC3)cc2Oc2ccccc2CN1Cc1cn(Cc2ccc(C(F)(F)F)cc2)nn1	/	/	0.7	/	/
COc1cc(-n2c(C)nc3cc(C(=O)N4CCCCC4)ccc32)cc(OC)c1OC	/	/	-1.8	/	/
CCC(Oc1ccccc1)C(=O)NC1C(=O)N2C1SC(C)(C)C2C(=O)O (stereo unspecified)	-1.3%	4.1%	0.2	-15.6%	25.1µM*
CCOC(=O)c1sc(NNC(=O)c2ccc(C)cc2)nc1C	-3.6%	18.1%	-1.7	-3.7%	1.26µM*
CON(c1nc(Cl)nc(N(C)C)n1)S(=O)(=O)c1ccc(C)cc1	26.7µM*	-23.2%	7.7	-0.3%	58.2%
C[C@@H]1COc2cc(F)ccc2S(=O)(=O)N1C	/	/	-0.5	/	/
CCN(CC(F)(F)C(F)F)S(=O)(=O)c1ccc(NC(=O)OC)cc1	3.77µM*	?	-11.9	-26.5%	?
O=C1CNc2ccc(C(=O)N3CCN(c4ccccn4)CC3)cc2N1	23.8µM*	-27.7%	6.1	-5.3%	5.0%
O=C(COc1ccccc1)NC(NC(=S)Nc1ccccc1C(=O)O)C(Cl)(Cl)Cl (stereo unspecified)	26.7µM*	?	-0.9	-1.7%	-5.3%
COC(=O)Nc1sc2c(c1C(=O)N1CCOCC1)CCC(C)C2 (stereo unspecified)	26.7µM*	?	-1.4	-0.2%	1.4%
SMILES	PLK1 PBD inh	VDR inh	PI4K2A inh	GCN5L2 inh	GLS inhibitor
CCC(/C=C1\Sc2ccc(OC)cc2N1CCO)=C\c1sc2ccc(OC)cc2[n+]1CCO	?	79.4µM*	-29.3	?	15.6%
CCc1ccc2nc(N(CCN(C)C)C(=O)c3ccc4ncsc4c3)sc2c1	-29.6%	70.8µM*	-6.0	-10.4%	9.0%
COc1ccc(C2C(=O)N(C3CCCCCC3)CC(=O)N2Cc2ccc(C)cc2)cc1OC (stereo unspecified)	/	3.9%	0.2	-2.0%	0.4%
COc1ccc(-c2cc(C(F)(F)F)nc(NCc3ccco3)n2)cc1OC	0.6%	-11.4%	-4.9	22.4µM*	-5.4%
O=[N+]([O-])c1ccc(C=Nc2ccccc2)cc1	-5.0%	/	-2.1	/	20.6%
CC[C@@H](CCCc1ccc(F)cc1)CN(Cc1ccc(OC)cc1)S(=O)(=O)c1ccc(C)cc1	/	/	1.5	/	/
COc1ccc(C(=O)NCCc2cn3ccccc3n2)cc1	29.9µM*	?	-11.9	2.2%	-1.2%
O=C(Nc1cccc(O)c1)c1ccccc1	-5.5%	12.1%	-6.0	-6.1%	24.5%
CCCCCCCCN1CN2Cc3ccc(C)cc3C2CS1(=O)=O (stereo unspecified)	/	/	2.9	/	/
COc1ccc(C2c3c(-c4ccccc4)n[nH]c3C(=O)N2c2ccc(C(=O)O)cc2)c(OC)c1 (stereo unspecified)	/	-22.9%	-1.2	1.8%	?
COc1cc(/C=N/NC(=S)Nc2cccc(S(=O)(=O)N(C)C)c2)ccc1O	-9.0%	-7.9%	2.5	-2.2%	10µM*
Cc1cc2nc(C)c(=O)n(C)c2cc1C	13.4µM*	?	0.7	-2.2%	?
CCN(C(=O)CSc1nc2cc(S(=O)(=O)N(CC)CC)ccc2o1)C1CCS(=O)(=O)C1 (stereo unspecified)	21.2µM*	?	5.6	-4.0%	-7.3%
Cc1c(N)cccc1C(F)(F)F	/	/	2.4	/	/
CCN(CC)CCC(=O)c1ccc(F)cc1	10.6µM*	-6.6%	5.9	-2.5%	-0.4%
S=C(Nc1ccccn1)c1ccccn1	26.7µM*	-3.2%	-13.5	-7.4%	49.5%
O=C1c2ccccc2C(=O)N1CCSc1nncs1	-3.0%	18.8%	1.6	-8.5%	-3.5%
CCc1c(C)c(C#N)c2[nH]c3ccccc3n2c1=S	13.4µM*	?	-13.4	?	?
COC(=O)C[C@H]1CC[C@@H]2[C@H](COc3ccc(NC(=O)C(C)C)cc3C(=O)N2C)O1	/	/	-2.0	/	/
COc1ccc(-c2cc(C(=O)NN=Cc3ccc(C)s3)[nH]n2)cc1	/	/	-1.0	/	/
O=C(/C=C/c1ccccc1Cl)NC1CCCCC1	-19.4%	-6.0%	-3.8	3.5%	0.1%
CO[C@H]([C@H](C)/C=C/N(C)C=O)[C@@H](C)C(=O)CC[C@H](C)[C@H](O)[C@H](C)[C@H]1OC(=O)/C=C/C(C)=C/C[C@H](O)C[C@@H]2C=CC[C@@H](C[C@H](OC)[C@@]3(CO3)[C@@H](OC)C[C@@H](OC)[C@@H]1C)O2	/	/	0.5	/	/
O=C(CSc1nnc(-c2cccnc2)n1-c1ccc(Cl)cc1)c1ccc(F)cc1	/	/	5.1	/	/
